# High-throughput results deposited in PubChem BioAssay by National Center for Advancing Translational Sciences (NCATS).
# VDR inhibitor = vitamin D3 receptor (human) inhibition | VDR-SRC2-3 peptide fluorescence polarization, 2 h | Potency, µM, for the others: max response, negative = inhibition, actives largely listed as inhibitors | 400,000 tested, 0.93% active
#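 Two reagent solutions held at 4 deg C in the dark were dispensed, compounds pinned at 23 nl, and the mixture incubated 2 h at room temperature. Read-out: fluorescence polarization of VDR–SRC2-3 peptide binding.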
# rTrxR1 inhibitor = inhibitors of rat thioredoxin reductase 1; O89049; recombinant rTrxR1, NADPH fluorescence consumption, selenite substrate; Potency, µM (series often up to 114 µM), inactives show at the top dose activity change, negative = inhibition, usual class: inhibitors; 390,000 tested, 1% active; AID 588453; also: nearly all actives have a fitted effect of over 65% in size
#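 Rat TrxR1 (90 nM in the dispensed reagent) was pre-reduced with 400 uM NADPH for 5 min at room temperature, then incubated with compound for 15 min. After 400 uM selenite was added, NADPH fluorescence (Ex 340/Em 450 nm) was followed for 8 min.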
# Sfp inh = Sfp phosphopantetheinyl transferase inhibition. Q9F4F7. Biochemical Sfp PPTase activity, qHTS. Potency, µM, for the others: largest response in the series, negative = inhibition, hits mostly inhibitors. 310,000 tested, 3.5% active;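 also: the enzyme is Sfp with the accession as filed and its product quenches rhodamine fluorescence; 0% = enzyme reaction without inhibitor and -100% = no enzyme wells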
#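 With Hepes-Na pH 7.6 buffer containing 10 mM MgCl2, Sfp (15 nM) modified BHQ-2-YbbR (12.5 uM) using rhodamine-CoA (5 uM). Two reads 30 minutes apart at 525/598 nm yielded each well's rate.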
# IDH1 R132H inh = inhibitors of human mutant IDH1 R132H; 390,000 tested, 0.093% active; Potency, µM (series often up to 76.6 µM), without a hit: top-dose activity change, negative = inhibition, usual class: inhibitors; IDH1-R132H enzyme, NADPH consumption, diaphorase/resazurin fluorescence; O75874; also: nearly all actives have a fitted effect of over 65% in size
# Target sequence (O75874 whole entry R132H, stated change not applied): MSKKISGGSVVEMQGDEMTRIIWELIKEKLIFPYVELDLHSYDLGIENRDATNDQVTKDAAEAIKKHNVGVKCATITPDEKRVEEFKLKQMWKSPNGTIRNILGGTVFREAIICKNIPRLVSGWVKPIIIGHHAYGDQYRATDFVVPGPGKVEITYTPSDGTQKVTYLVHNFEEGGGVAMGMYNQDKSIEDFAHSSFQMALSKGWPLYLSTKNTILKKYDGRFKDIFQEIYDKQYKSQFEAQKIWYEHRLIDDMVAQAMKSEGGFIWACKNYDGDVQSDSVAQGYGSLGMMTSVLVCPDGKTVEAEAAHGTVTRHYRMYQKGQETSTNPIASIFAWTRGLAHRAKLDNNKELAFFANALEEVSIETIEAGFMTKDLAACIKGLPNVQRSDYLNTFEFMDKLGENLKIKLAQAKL
#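 IDH1-R132H (0.5 ug/mL) preincubated 30 min with compound, then NADPH (0.016 mM) and alpha-KG (2 mM) added; 80 min at RT, pH 7.5. Remaining NADPH coupled via diaphorase/resazurin to fluorescence (540/590 nm); concentration-response curves normalized to no-enzyme control.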
# PLK1 PBD inh = PLK1 (human) polo-box domain binding inhibition; P53350; Plk1 PBD binding of FITC phosphopeptide, fluorescence polarization; AID 720504; Potency, µM, without a hit: max response, negative = inhibition, actives largely listed as inhibitors; 360,000 tested, 2.8% active; also: series mostly up to about 57 µM; nearly all actives have a fitted effect of over 65% in size
# TrxR1 substrate = substrates of rat thioredoxin reductase 1; O89049; purified TrxR1 substrate turnover, NADPH consumption readout; Potency, µM (highest dose often 114 µM), for inactives: at the top dose activity change, negative = substrate turnover; 390,000 tested, 0.01% active; also: nearly all actives have a fitted effect of over 50% in size
#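 Rat TrxR1, dispensed at 90 nM, was prereduced with 400 uM NADPH (final) for 5 min at ~22 deg C, then incubated with compound 15 min before 400 uM selenite. A first-read NADPH fluorescence drop versus no-compound background flagged substrates.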
# The depositor's hits bear a star; i = inactive; ? = inconclusive; . = no result shown; ! = a repeat was not active; [ ] = remark or other dose. Most compounds without a hit are left out; they make up all but 5.2% or so of the library. Calls follow the shape of the dose curve; as a rule, active = well fitted curve in the direction sought with a large enough effect; inconclusive = small, poorly fitted or top-dose-only effect, or another doubt; inactive = no such curve, though single readings can be large; an effect the other way counts as inactive or inconclusive. Unless noted, % is scaled to controls: 0 for no effect and ±100 for the full control effect; potency is read from the fitted curve at half-maximal effect.
SMILES,VDR inhibitor,rTrxR1 inhibitor,Sfp inh,IDH1 R132H inh,PLK1 PBD inh,TrxR1 substrate
COC(=O)c1ccc(C2C(C#N)=C(N)Oc3cc(N)ccc32)cc1 (configuration not stated),9%,1%,9%,8%,3%,-2%
OC1=C(O)c2nc3ccccc3nc21,-15%,1.3µM*,-7%,0%,?,2%
Cc1ccc2nc(C)cc(N/N=C/c3ccccc3O)c2c1,?,17%,6%,-13%,-1%,18%
CCCC(=O)Nc1sc2c(c1C#N)CCCC2,7%,6%[57.1 µM],13%,4%,-17%,5%[57.1 µM]
CCN(CC)CCCN1C(=O)C(=O)/C(=C(/O)c2ccc(C)cc2)C1c1ccccn1 (configuration not stated),-14%,-17%,?,-6%,-25%,-5%
C=CCN1c2ccc(Br)cc2C(=O)CS1(=O)=O,-17%,7.1µM*,.,-14%,2%,4%
CCN(CC)c1ccc(NC(=O)Cn2cc3c(n2)CCCC3)c(C)c1,7%,4%,.,19%,.,1%
CCNc1nc(NC(C)C)nc(Oc2ccc(/C=N/O)cc2)n1,-18%,9%,0%,-3%,4.7µM*,1%
C=CCNC(=S)/C(=C(\[O-])c1ccc(Cl)cc1)[n+]1ccccc1,-1%,-20%,8.9µM*,-7%,-22%,-3%
CC1CCc2nn(CC(=O)NCc3ccco3)cc2C1 (configuration not stated),-12%,2%[57.1 µM],20%,0%,30µM*,3%[57.1 µM]
COc1cccc(NC(=O)c2nc(S(C)(=O)=O)ncc2Cl)c1,20µM*,8.9µM*,?,0%,24µM*,6%
COc1ccc(NC(=O)C2CC(=O)n3cnnc3S2)cc1 (configuration not stated),-3%,?,56µM*,1%,?,-1%
O=C(CC(Nc1ccc(Cl)cc1Cl)C(=O)O)c1ccccc1 (configuration not stated),79µM*,25µM*,14µM*,-4%,-6%,1%
O=C(O)c1cccc(Nc2ccncc2[N+](=O)[O-])c1,?,10%,-6%,2%,24µM*,0%
Cc1ccc(NC(=O)CSc2nc3ccc(NC(=O)CCc4ccccc4)cc3s2)cc1,18%,25%,.,-9%,.,2%
Cn1c(=O)c(C(=O)CCl)c(N)n(CC2CC2)c1=O,-1%,14µM*,-4%,6%,?,-6%[57.1 µM]
CCCCn1c(SCC(=O)Nc2nnc(C)s2)nnc1-c1ccoc1C,-6%,3%,13%,4%,1%,5%
CCOc1cc(/C=C2\NC(=O)NC2=O)ccc1OC(C)C(=O)O (configuration not stated),-2%,-2%,10%,0%,-13%,-8%
O=C(O)[C@H](Cc1ccccc1)NC(=O)C(c1ccccc1)(c1ccccc1)c1ccccc1,-26%,13%,1%,8%,27µM*,7%
CN1CC=C2C(C#N)=C(N)C(C#N)(C#N)[C@H](c3ccoc3)[C@H]2C1,?,5%[57.1 µM],0%,0%,15µM*,93%
Cc1nc2ccccn2c1-c1csc(Nc2ccc(C(=O)O)cc2)n1,19%,6%,-11%,-6%,-9%,1%
CNc1ccc(Br)cc(C(=O)/C=C/c2ccc(OC)cc2OC)c1=O,?,14µM*,?,11%,?,-10%
S=C(Cc1ccccc1)NCCc1ccccc1,-8%,-6%,.,5%,-27%,-11%
CCc1ccc(S(=O)(=O)/N=C2\C=C(Nc3cccc(C(=O)O)c3)C(=O)c3ccccc32)cc1,-7%,-13%,-18%,5%,38µM*,-13%
CC1(C)O[C@H]2C[C@@H]3[C@H]4CCC5=CC(=O)CC[C@@]5(C)[C@]4(F)[C@@H](O)C[C@@]3(C)[C@@]2(C(=O)CCl)O1,-16%,.,15%,.,.,.
SMILES,VDR inhibitor,rTrxR1 inhibitor,Sfp inh,IDH1 R132H inh,PLK1 PBD inh,TrxR1 substrate
CCc1nc2c(sc3nc4c(cc32)COC(C)(C)C4)c(=O)n1Cc1ccco1,?,?,3.5µM*,6%,-22%,5%
CCc1cccc(C)c1Nc1c(-c2ccc(SC)cc2)nc2sccn12,-19%,16%,.,?,.,1%
S=c1[nH]nc(Cc2ccc(Br)cc2)n1/N=C/c1ccc(Cl)cc1,79µM*,36%[57.1 µM],14µM*,15%,3.4µM*,13%[57.1 µM]
O=S(=O)([O-])CCC[n+]1c(SCCCS(=O)(=O)O)sc2ccc(Cl)cc21,?,101%,3.2µM*,2%,?,-7%
CCOC(=O)c1nn(-c2ccc(OC)cc2)c(=O)c2c(N)scc12,18µM*,30%[57.1 µM],10µM*,8%,?,3%[57.1 µM]
c1coc(CNc2nc(N3CCCCC3)nc3ccccc23)c1,6%,12%[57.1 µM],?,1%,-6%,19%[57.1 µM]
CCOc1ccc(C(C)=O)cc1N1C(=O)C2C3C=CC(C3)C2C1=O (configuration not stated),16%,-5%,20%,-1%,-16%,9%[57.1 µM]
CCCCCC(=O)Nc1c(-c2cccs2)c(=O)c2ccccc2n1C,-8%,-4%,-1%,1%,-3%,2%
Cc1ccc(-c2ccc(CCC(=O)O)n2-c2ccc(C(C)C)cc2)cc1,-19%,?,.,?,.,5%
CCOC(=O)c1c(NC(=O)c2cc(-c3ccc(Br)cc3)on2)sc(C)c1C,79µM*,-6%,.,-6%,.,-8%
COc1cccc(/C=C2\SC(=S)N(NS(=O)(=O)c3ccccc3)C2=O)c1OC,-18%,-1%,-14%,-2%,?,-6%
CCOc1cccc2cc(C(=O)NCc3ccc(Cl)cc3)c(=N)oc12,-3%,-17%,2%,3%,1%,-7%
CC(C)(C)c1cccc(S(=O)(=O)N2CCN(c3nc(-c4cccs4)nc4ccccc34)CC2)c1,-20%,16%,.,.,.,-2%
CC(C)NC(=O)/C(=C/c1ccco1)c1ccccc1,-2%,15%[57.1 µM],-46%,1%,-17%,16%[57.1 µM]
COc1cc(C=Nc2ccccc2C(=O)Nc2ccccc2)cc(OC)c1OC,3%,22µM*,16%,6%,-4%,101%
O=C(NC1CCCC1)C(c1ccccc1)n1c(CSCCOc2ccccc2)nc2ccccc21 (configuration not stated),.,.,.,.,-3%,.
c1ccc(CNc2ncncc2-c2ccc3c(c2)OCO3)cc1,28µM*,.,-8%,.,.,.
CCCCCOC(=O)CSc1nc2c(c(=O)[nH]c(=O)n2C)n1CCc1ccccc1,?,27%,-14%,3%,21µM*,10%[57.1 µM]
CCCCNC(=O)c1sc2ncnc(N3CCc4ccccc4C3)c2c1C,?,2.8µM*,4%,11%,27µM*,25%
COc1ccccc1CNC(=O)c1cc2ccc3ccc(C)[nH]c3c2n1,8%,21%,.,16%,.,3%
Clc1ccc(-c2cn3cc(Cl)ccc3n2)cc1,-12%,25%,9%,20%,-9%,10%
